# “And” between values parts separate entries of the source, which are not always exact repeats. Equal values may be shown once. The source made the active and inactive calls.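 How the source made its calls, unless noted: active means inhibition at or above 50% relative to wild type and mutant plate controls; inactive means inhibition below 50%.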
# Tests used:
# [1] = reduction of polyQ htt aggregates in cells – imaging, exon1htt(103Q)mCFP cells, high-content imaging, primary screen (AID 483;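 active means visual image review flags a hit and inhibition of aggregation exceeds 20%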;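 further: compound exposure lasted 3 days before fixation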;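 on nuclei count: percent of the per-plate median nuclei count of sample wells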); conditions: exon1htt(103Q)mCFP cell line, aggregate imaging, at 2 µM; inhibition of aggregation: stronger effect = higher value; nuclei count: measured here: cell count, toxicity
# [2] = endothelial E-selectin expression blockers – imaging, HUVEC, immunofluorescence, MLSMR starter and 10KST1 sets, primary screen (AID 487;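 active means visually confirmed hit in the image check and inhibition above 20%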;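 on inhibition: signal is fraction of cell area covered by stained E-selectin grains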;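 on nuclei count: 100% = median nuclei count of all wells on the same plate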); conditions: HUVEC TNFalpha-induced E-selectin immunofluorescence imaging, at 2 µM; inhibition: stronger effect = higher value; nuclei count: measured here: cell number, toxicity
# [3] = Primary imaging screen for DUSP6 inhibitors that restore phospho-Erk in transfected HeLa cells, chemical complementation (AID 609;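 active means compounds giving at least 50% inhibition in the cell-based MKP-3 phosphatase rescue imaging test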;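 on inhibition: phospho-Erk level distribution per well compared with pooled transfected vehicle control wells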); conditions: HeLa MKP-3 transfected, phospho-Erk imaging KS statistic, at 10 µM
# [4] = target: Dual specificity protein phosphatase 6 (Homo sapiens) (UniProt Q16828); test: as above; conditions: HeLa MKP-3 transfected, phospho-Erk imaging KS statistic, at 10 µM, stronger effect = higher value
# Chain of Dual specificity protein phosphatase 6 (Homo sapiens) (Q16828 whole entry, looked up): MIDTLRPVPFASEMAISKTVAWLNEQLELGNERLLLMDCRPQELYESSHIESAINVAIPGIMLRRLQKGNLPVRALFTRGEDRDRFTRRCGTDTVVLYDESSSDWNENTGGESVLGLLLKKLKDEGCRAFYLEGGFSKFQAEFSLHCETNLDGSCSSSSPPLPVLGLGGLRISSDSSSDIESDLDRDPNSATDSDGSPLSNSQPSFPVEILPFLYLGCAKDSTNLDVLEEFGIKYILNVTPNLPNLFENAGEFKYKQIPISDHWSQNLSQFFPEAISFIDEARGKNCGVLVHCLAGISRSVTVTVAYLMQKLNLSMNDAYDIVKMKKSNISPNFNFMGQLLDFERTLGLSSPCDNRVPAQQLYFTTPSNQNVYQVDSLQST
# [5] = target: Voltage-gated potassium channel subunit beta-2 (Rattus norvegicus) (UniProt P62483); test: inhibitors of rat Kvbeta2 reductase activity – biochemical, NADPH fluorescence, primary screen (AID 622;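 active means fluorescence slope higher than the sample average by over 3 SD, cut at about -0.22 in these data, passing the limit was not always enough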;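 further: slope of raw intensity against log time taken from 70 to 1610 s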); conditions: recombinant KvBeta, 4-cyanobenzaldehyde reduction, at 10 µM, stronger effect = higher value
# Chain of Voltage-gated potassium channel subunit beta-2 (Rattus norvegicus) (P62483 whole entry, looked up): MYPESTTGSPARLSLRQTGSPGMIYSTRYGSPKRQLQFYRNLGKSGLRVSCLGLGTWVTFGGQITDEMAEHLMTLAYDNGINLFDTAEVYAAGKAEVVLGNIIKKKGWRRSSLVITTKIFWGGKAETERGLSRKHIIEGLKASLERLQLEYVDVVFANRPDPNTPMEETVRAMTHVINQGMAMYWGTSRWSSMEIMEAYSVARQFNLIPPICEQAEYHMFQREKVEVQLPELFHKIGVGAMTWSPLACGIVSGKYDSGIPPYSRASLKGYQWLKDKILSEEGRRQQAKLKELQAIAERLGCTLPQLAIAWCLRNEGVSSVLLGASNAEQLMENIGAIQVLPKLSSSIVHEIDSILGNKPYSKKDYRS
# [6] = target: Voltage-gated potassium channel subunit beta-2 (Rattus norvegicus) (UniProt P62483); test: enhancers of rat Kvbeta2 NADPH turnover – biochemical, NADPH fluorescence, primary screen (AID 623;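 active means NADPH fluorescence slope more negative than the mean of all samples by about 3 SD, 99.7% confidence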;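 further: fluorescence intensity change per second fitted from 20 to 320 s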); conditions: Recombinant KvBeta, NADPH fluorescence decrease slope, 10 min; at 10 µM; stronger effect = lower value
# [7] = target: Alpha-2C adrenergic receptor (Homo sapiens) (UniProt P18825); test: compounds altering alpha2C-coupled GIRK flux – cell-based, HEK293 alpha2C/GIRK1/2, thallium flux, primary screen (AID 624;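 active means fluorescence slope after compound addition differing from the mean of all screened samples at 99.7% confidence, in either direction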;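 further: slope of fluorescence ratio to pre-addition baseline per second over 15 to 24 s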); conditions: thallium flux BTC fluorescence, at 10 µM, actives lie on both sides
# Chain of Alpha-2C adrenergic receptor (Homo sapiens) (P18825 whole entry, looked up): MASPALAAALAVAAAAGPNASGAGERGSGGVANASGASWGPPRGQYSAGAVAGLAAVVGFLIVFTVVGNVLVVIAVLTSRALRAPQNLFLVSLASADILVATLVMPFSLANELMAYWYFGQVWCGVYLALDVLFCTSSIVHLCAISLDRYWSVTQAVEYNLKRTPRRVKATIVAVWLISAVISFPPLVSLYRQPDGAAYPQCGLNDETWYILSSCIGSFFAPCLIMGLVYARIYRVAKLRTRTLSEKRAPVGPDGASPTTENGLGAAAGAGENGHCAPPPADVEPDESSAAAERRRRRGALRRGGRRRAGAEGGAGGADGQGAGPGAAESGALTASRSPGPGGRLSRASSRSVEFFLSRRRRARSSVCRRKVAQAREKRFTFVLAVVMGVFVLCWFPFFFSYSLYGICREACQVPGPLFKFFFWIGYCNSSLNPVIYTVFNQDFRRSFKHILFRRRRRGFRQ
# [8] = inhibitors of larval lipid processing in zebrafish, primary screen, whole organism, PED6 fluorescence, gall bladder and intestine (AID 686;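 active means a full or partial loss of lipid-probe fluorescence in the fish gall bladder, intestine or both, judged by eye; inactive means no fluorescence loss, or compound toxic to the fish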;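 further: larvae 5 to 7 days old with five fish per well; signal comes from phospholipase A2 cleavage of quenched PED6 carried via bile; overnight exposure to compound and PED6 before scoring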); conditions: Zebrafish larvae PED6 lipid processing, fluorescence scoring
# [9] = loss of swimming-algae plug formation – whole organism, Chlamydomonas reinhardtii, WT vs cilia-less mutant, absorbance, 96-well, primary screen (AID 463189); conditions: Chlamydomonas reinhardtii gravitaxis, OD600 absorbance, 2 days; at 10 µM; stronger effect = higher value;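 further: 0% = wild type cc124 cells in DMSO and 100% = ciliumless bld1 mutant cells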
# [10] = blockers of RIG-like receptor reporter activation – cell-based, Sendai virus stimulus, luciferase, 10K MLSCN set, TLR/RLR signaling modifier project, primary screen (AID 602276;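 active means inhibition at or above 50% at 10 µM; inactive means inhibition below 50%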;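 further: firefly luciferase from ISG56 promoter only with Renilla not read in this screen; 0% = Sendai virus plus DMSO and 100% = medium plus DMSO without virus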); conditions: HEK293 RL24 IRF3 luciferase reporter, at 10 µM, stronger effect = higher value
# [11] = TLR3 IRF3 reporter activation blockers – cell-based, poly I:C stimulus, luciferase, 10K MLSCN set, primary screen (AID 602277;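 active means inhibition of the reporter signal at or above 50%; inactive means inhibition below 50%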); conditions: HEK293-TLR3 RL24 IRF3 luciferase reporter, at 10 µM, stronger effect = higher value
# [12] = target: Muscarinic acetylcholine receptor M4 (Homo sapiens) (UniProt P08173); test: M4-linked GIRK flux change, two-sided – cell-based, HEK293 M4/GIRK, thallium flux, BTC-AM, M4 allosteric agonist project, primary screen (AID 625;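 active means fluorescence slope after compound addition differing from the mean of all tested samples at 99.7% confidence, mostly higher but some lower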;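 further: thallium influx through GIRK channels coupled to M4 in HEK293 cells with BTC-AM dye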); conditions: at 10 µM, actives lie on both sides
# Chain of Muscarinic acetylcholine receptor M4 (Homo sapiens) (P08173 whole entry, looked up): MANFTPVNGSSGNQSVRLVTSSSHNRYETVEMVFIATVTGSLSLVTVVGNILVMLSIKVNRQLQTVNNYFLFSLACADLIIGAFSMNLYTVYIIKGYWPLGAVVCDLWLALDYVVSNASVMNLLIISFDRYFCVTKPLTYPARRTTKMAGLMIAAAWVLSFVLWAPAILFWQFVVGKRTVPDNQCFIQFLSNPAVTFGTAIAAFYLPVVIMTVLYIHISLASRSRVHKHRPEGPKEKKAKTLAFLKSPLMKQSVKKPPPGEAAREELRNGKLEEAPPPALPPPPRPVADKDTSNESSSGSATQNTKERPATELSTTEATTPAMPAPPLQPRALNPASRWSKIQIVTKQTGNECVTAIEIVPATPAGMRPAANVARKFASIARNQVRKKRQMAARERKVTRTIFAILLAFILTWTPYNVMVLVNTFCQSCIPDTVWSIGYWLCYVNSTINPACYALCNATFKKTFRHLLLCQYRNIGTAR
# [13] = measured here: cell density z-score
# [14] = measured here: nuclear c-Myc green intensity z-score
# [15] = measured here: nuclear pErk red intensity z-score, stronger effect = higher value
structure (smiles),measurement,setting,value
c1ccc2c(c1)OCC(C1=NCCN1)O2 (centres undefined),inhibition of aggregation,[1],2.2% (inactive)
same,nuclei count,[1],109%
same,inhibition,[2],-66.1% (inactive)
same,nuclei count,[2],128%
same,z-score,[3]; [13],0.816
same,z-score,[3]; [14],-0.0814
same,z-score,[3]; [15],0.589
same,inhibition,[4],27.9% (inactive)
same,fluorescence slope,[5],0.111 (active)
same,NADPH fluorescence slope,[6],-0.000173 (inactive)
same,slope,[7],0.0054 (inactive)
same,outcome,[8],inactive
same,inhibition,[9],-4.66% (inactive) and 22.4% (inactive)
same,inhibition,[10],-8.86% (inactive)
same,inhibition,[11],10.1% (inactive)
CC(N)[C@H](O)c1ccc(O)c(O)c1 (some centres undefined),inhibition,[9],1.5% (inactive)
CCCN1CCO[C@@H]2c3cc(O)ccc3OC[C@H]21,inhibition,[9],3.37% (inactive) and -1.05% (inactive)
COc1ccc2c(c1)c(C(=O)O)c(C)n2CC(C)C,inhibition,[2],37.7% (inactive)
same,nuclei count,[2],86.4%
same,z-score,[3]; [13],-0.228
same,z-score,[3]; [14],-1.03
same,z-score,[3]; [15],0.232
same,inhibition,[4],-2.07% (inactive)
same,fluorescence slope,[5],-0.462 (inactive)
same,NADPH fluorescence slope,[6],-3.5e-05 (inactive)
same,fluorescence slope,[12],0.00491 (inactive)
same,outcome,[8],inactive
same,inhibition,[9],36.3% (inactive)
CCn1cc(C(=O)O)c(=O)c2ccc(C)nc21,inhibition,[9],-5.13% (inactive) and 33.3% (inactive)
CC(=O)CC(C)(C)n1c[n+](C)nn1,inhibition,[2],-59% (inactive)
same,nuclei count,[2],155%
same,z-score,[3]; [13],0.619
same,z-score,[3]; [14],-0.892
same,z-score,[3]; [15],-1.39
same,inhibition,[4],-5.89% (inactive)
same,fluorescence slope,[5],-0.383 (inactive)
same,NADPH fluorescence slope,[6],-5.6e-05 (inactive)
same,fluorescence slope,[12],0.00569 (inactive)
same,outcome,[8],inactive
same,inhibition,[9],-0.884% (inactive)
Cc1cccc(C)c1NC1=NCCCS1,inhibition,[9],6.94% (inactive)
NC(Cc1cc(O)c(O)cc1O)C(=O)O (centres undefined),inhibition,[9],-1.78% (inactive)
C[N+]1(C)[C@@H]2CC[C@H]1CC(OC(=O)C(CO)c1ccccc1)C2 (some centres undefined),inhibition of aggregation,[1],-2.8% (inactive)
same,nuclei count,[1],112%
same,inhibition,[2],-82.3% (inactive) and -114% (inactive)
same,nuclei count,[2],123% and 124%
same,z-score,[3]; [13],-1.12 and 0.779
same,z-score,[3]; [14],0.388 and 0.223
same,z-score,[3]; [15],-0.779 and -1.81
same,inhibition,[4],1.48% (inactive) and 15.3% (inactive)
same,fluorescence slope,[5],-0.509 (inactive) and -0.518 (inactive)
same,NADPH fluorescence slope,[6],-2.9e-05 (inactive) and -4.5e-05 (inactive)
same,slope,[7],0.005 (inactive) and 0.00423 (inactive)
same,outcome,[8],inactive
same,inhibition,[9],30.8% (inactive) and -7.87% (inactive)
same,inhibition,[10],13.4% (inactive) and 12.2% (inactive)
same,inhibition,[11],35.7% (inactive) and 30.4% (inactive)
O=C(O)c1nn(Cc2ccc(Cl)cc2Cl)c2ccccc12,inhibition,[9],-0.768% (inactive)
C[C@]12CC[C@@H](O)CC1CC[C@@H]1[C@@H]2CC[C@]2(C)C(=O)CC[C@@H]12 (some centres undefined),inhibition,[9],0.791% (inactive)
C[C@]12CCC(=O)C=C1CC[C@@H]1[C@@H]2CC[C@]2(C)C(=O)CC[C@@H]12,inhibition of aggregation,[1],16.3% (inactive)
same,nuclei count,[1],88.1%
same,inhibition,[2],-105% (inactive)
same,nuclei count,[2],117%
same,z-score,[3]; [13],-1.04
same,z-score,[3]; [14],-1.5
same,z-score,[3]; [15],2.67
same,inhibition,[4],11.3% (inactive)
same,fluorescence slope,[5],-0.41 (inactive)
same,NADPH fluorescence slope,[6],2.5e-05 (inactive)
same,slope,[7],0.00365 (inactive)
same,outcome,[8],inactive
same,inhibition,[9],3.25% (inactive) and 26.7% (inactive)
same,inhibition,[10],5% (inactive)
same,inhibition,[11],31.7% (inactive)
CCCN1CCC[C@H](c2cccc(O)c2)C1,inhibition,[9],0.621% (inactive)
O=P(c1ccccc1)(c1ccccc1)N1CCCCC1,inhibition,[2],-13.6% (inactive)
same,nuclei count,[2],99.1%
same,z-score,[3]; [13],-0.682
same,z-score,[3]; [14],-0.604
same,z-score,[3]; [15],-1.11
same,inhibition,[4],18.9% (inactive)
same,fluorescence slope,[5],-0.396 (inactive)
same,NADPH fluorescence slope,[6],1.4e-05 (inactive)
same,fluorescence slope,[12],0.00417 (inactive)
same,outcome,[8],inactive
same,inhibition,[9],-7.33% (inactive)
COc1ccc(Cc2nccc3cc(OC)c(OC)cc23)cc1OC,inhibition of aggregation,[1],-8.7% (inactive)
same,nuclei count,[1],110%
same,inhibition,[2],-204% (inactive)
same,nuclei count,[2],140%
same,z-score,[3]; [13],1.76
same,z-score,[3]; [14],-0.33
same,z-score,[3]; [15],-0.255
same,inhibition,[4],9.37% (inactive)
same,fluorescence slope,[5],-0.442 (inactive)
same,NADPH fluorescence slope,[6],-7e-05 (inactive)
same,slope,[7],0.00447 (inactive)
same,outcome,[8],inactive; toxic
same,inhibition,[9],-20% (inactive) and 8.29% (inactive)
same,inhibition,[10],-5.8% (inactive)
same,inhibition,[11],-3.94% (inactive)
COC[C@H]1OC(=O)c2coc3c2[C@@]1(C)C1=C(C3=O)C2CCC(=O)[C@@]2(C)C[C@H]1OC(C)=O (some centres undefined),inhibition,[9],4.09% (inactive)
NCC(O)c1cc(O)c(O)cc1F (centres undefined),inhibition,[9],1.21% (inactive)
COc1ccc2c(c1)[C@@]13CCCC[C@H]1[C@@H](C2)NCC3,inhibition,[9],4.9% (inactive)
CC1(C(=O)O)C2CCC(O2)C1(C)C(=O)O (centres undefined),inhibition,[9],-0.9% (inactive)
NNC(=O)c1ccc(O)cc1,inhibition,[9],-10.7% (inactive)
CC(C)(O)[C@@H]1[C@H]2OC(=O)[C@@H]1[C@]1(O)C[C@H]3O[C@]34C(=O)O[C@H]2[C@]14C (tested in a mixture with another compound),inhibition,[9],-1.93% (inactive)
CC1=C[C@@H]2c3cccc4[nH]cc(c34)C[C@H]2N(C)C1,inhibition,[9],69.4% (active)
CN1CCC23CCCC[C@H]2C1Cc1ccc(O)cc13 (some centres undefined),inhibition,[9],-3.02% (inactive)
C=CCN1CCC2(C)c3cc(O)ccc3CC1[C@@H]2C (some centres undefined),inhibition,[9],4.21% (inactive)
c1ccc2sc(C3(N4CCCCC4)CCCCC3)cc2c1,inhibition,[9],-0.941% (inactive)
O=C(Cc1ccc(Cl)c(Cl)c1)N1CCCCC1CN1CCCC1 (centres undefined),inhibition,[9],1.42% (inactive)
N#CC(C#N)=Cc1ccc(O)c(O)c1,inhibition,[9],1.54% (inactive)
CN1C2CCC1CC(OC(c1ccccc1)c1ccccc1N)C2 (centres undefined),inhibition,[9],-4.19% (inactive)

# Source: PubChem BioAssay
